Rows were chosen to be rich in hits. Some 21% of all compounds tested hit in one or more screens of this group.
Pf growth 48h: Primary qHTS for delayed death inhibitors of the malarial parasite plastid, 48 hour incubation; Potency, µM (doses to about 28.7 µM), for the others: top-dose activity change, negative = inhibition, most hits filed as inhibitors; actives 5.9% (n = 310,000); AID 504832, 2011; P. falciparum luciferase growth in erythrocytes, 48 h; also: potency is read from the fitted curve at half-maximal effect; % is scaled to controls: 0 for no effect and ±100 for the full control effect
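Read-out is firefly luciferase luminescence from an integrated reporter in P. falciparum, so falling signal marks reduced parasite growth. Infected erythrocytes were at 2% hematocrit and 0.1% parasitemia (final) in Albumax-supplemented RPMI 1640.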
Shiga inhibitor: A qHTS for Small Molecule Inhibitors of Shiga Toxin. inhibition, % at 38.7 µM. actives 9.2% (n = 290,000). AID 2315, 2010. Vero cells, Shiga toxin protein synthesis inhibition reporter; in the data active = inhibition mostly above about 28%, no sharp cut-off; inactive = mostly below about 43%; also: 0% is about no effect
Cycloheximide cs: Cycloheximide Counterscreen for Small Molecule Inhibitors of Shiga Toxin | cell reporter, cycloheximide protein synthesis inhibition counterscreen | actives 12% (n = 300,000) | max response, %; in the data active = max response mostly above about 13%, no sharp cut-off; inactive = mostly below about 14%; also: read at 38.3 µM for the half of the compounds with a filed dose; 0% is about no effect
NS1 inh: qHTS Assay for Inhibitors of Influenza NS1 Protein Function; Potency, µM (doses to about 46.1 µM), inactives show at the top dose activity, positive = more growth; actives 0.4% (n = 270,000); calls by dose curve; also: potency is read from the fitted curve at half-maximal effect; actives are rising curves; nearly all actives have a fitted effect of over 50% in size
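Recovery from NS1-induced slow growth read by OD600 in budding yeast switched to galactose assay medium (pH 6.0, -URA) at 1:100 dilution. Compound 23 nl per well; the matching strain lacking NS1 serves as control.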
Pf growth 96h: Primary qHTS for delayed death inhibitors of the malarial parasite plastid, 96 hour incubation. P. falciparum luciferase reporter growth, 96 h. Potency, µM (doses to about 28.7 µM), without a hit: at the top dose activity change, negative = inhibition, actives largely listed as inhibitors. actives 6.9% (n = 320,000); also: potency is read from the fitted curve at half-maximal effect; % is scaled to controls: 0 for no effect and ±100 for the full control effect
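P. falciparum expressing integrated firefly luciferase grown in erythrocytes (2% hematocrit, 0.05% parasitemia final) with compounds for 96 hours at 37 C, 5% CO2. Growth inhibition read as loss of luminescence after adding luciferase detection reagent.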
Sm TGR block: qHTS Assay for the Inhibitors of Schistosoma Mansoni Peroxiredoxins. purified TGR, DTNB reduction, TNB absorbance 405 nm. Potency, µM (titrated, usually from 114 µM), for inactives: top-dose activity change, negative = inhibition, hits mostly inhibitors. actives 3% (n = 360,000). AID 485364, 2010; also: potency is read from the fitted curve at half-maximal effect; % is scaled to controls: 0 for no effect and ±100 for the full control effect; nearly all actives have a fitted effect of over 60% in size
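First, TGR (20 nM dispensed) and NADPH were mixed with compound. Second, a 15 min room-temperature incubation followed. Third, further NADPH and then DTNB were added to start the reaction. Finally, TNB absorbance was monitored kinetically.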
Starred values were filed as active, the others as inactive; i = inactive; ? = inconclusive; · = no result shown. Unless noted, calls follow the shape of the dose curve; as a rule, active = well fitted curve in the direction sought with a large enough effect; inconclusive = small, poorly fitted or top-dose-only effect, or another doubt; inactive = no such curve, though single readings can be large; an effect the other way counts as inactive or inconclusive.

SMILES	Pf growth 48h	Shiga inhibitor	Cycloheximide cs	NS1 inh	Pf growth 96h	Sm TGR block
C=CCOC(=O)C1=C(C)NC(SCC(=O)Nc2ccccc2)=C(C#N)C1c1ccco1 (configuration not stated)	9.3µM*	11	6	?	?	-13%
O=C(COC(=O)c1ccccc1[N+](=O)[O-])c1ccc(C2CCCCC2)cc1	18%	71*	60*	?	-2%	9%
Cc1ccc(C(=O)OCC(=O)Nc2ccc(N3CCOCC3)cc2)cc1	-16%	·	·	·	20%	4%
CCOC(=O)CC(c1ccc(N)cc1)n1c(C)ccc1C (configuration not stated)	?	13	-2	0%	?	?
CCN1CCN(Cc2ccc(OCc3ccccc3)c(OC)c2)CC1	127%	105*	49*	-5%	i	0%
CN(Cc1ccccc1Cl)C(=O)c1cc2ccccc2o1	21%	39*	31*	-34%	22%	4%
CCOc1ccc(-c2c(C(=O)N/N=C/c3ccc(C)s3)nnn2-c2nonc2N)cc1	-23%	-1	7	5%	?	-11%
CN(C)c1ccc(NC(=O)c2cccc(N3C(=O)C4C5C=CC(C5)C4C3=O)c2)cc1 (configuration not stated)	122%	144	62*	-9%	·	?
O=C(Nc1ccc2c(c1)OCO2)c1cccs1	53%	197*	61*	-40%	7%	-2%
CC(CCc1ccc(O)cc1)NCc1ccc(Br)cc1 (configuration not stated)	?	·	-2	13%	-13%	1%
COc1ccc(NC(=O)/C(C#N)=C\c2ccc(OCc3ccc(C(=O)O)cc3)c(OC)c2)cc1	-7%	62	16	·	64%	7%
Oc1ccccc1-c1nc(NCc2cccnc2)c2ccccc2n1	15µM*	24	10	-1%	?	-6%
O=C(O)CCc1ccc(S(=O)(=O)Nc2ccc(OCc3ccccc3)cc2)cc1	38%	45*	14*	?	0%	-19%
CCOC(=O)N1CCC(NC(=O)c2ccc3c(c2)N(Cc2ccc(F)cc2)CCS3)CC1	4.7µM*	0	4	23%	?	-3%
Clc1ccc(-c2nnc(-c3ccccc3)o2)cn1	45%	7	11*	-3%	34%	4%
CN(C)C[C@H]1CCC2=C(C1=O)C(c1ccc(Cl)c(Cl)c1)C1=C(CC[C@H](CN(C)C)C1=O)O2	·	·	·	-11%	·	·
CC(C)(C)NNC(=S)Nc1ccc(S(=O)(=O)N2CCOCC2)cc1	-17%	8	-2	·	-5%	?
Cc1cc2ncn(C(=O)N3CCCCC3)c2cc1C	8%	36	13	-39%	13µM*	-1%
CCOC(=O)C1(C)/C(=N/Nc2ccc(Cl)cc2)C(=O)C(=O)N1c1ccccc1 (configuration not stated)	8%	1	-3	-50%	·	50µM*
O=C(c1ccccc1NS(=O)(=O)c1cccc2cccnc12)N1CCOCC1	3%	19	8	·	?	3%
CCCCN1CNC(=S)N(Cc2ccccc2)C1	9%	-16	-1	5%	9.3µM*	0%
Cc1ccc(-c2ccc(/C=N/NC(=O)c3ccccc3O)o2)cc1	0.59µM*	38	13	-1%	0.83µM*	0%
Oc1ccc(C=Nc2ccccc2-c2nc3ccccc3[nH]2)c(O)c1	116%	51	13*	-10%	18%	3%
O=C(CNS(=O)(=O)c1cccs1)N1CCCC1	10%	7	-3	5%	?	-7%
O=c1c(C(c2ccc(F)cc2)c2c(O)nc3n(c2=O)CCCS3)c(O)nc2n1CCCS2	-2%	2	-2	1%	0%	1.8µM*
SMILES	Pf growth 48h	Shiga inhibitor	Cycloheximide cs	NS1 inh	Pf growth 96h	Sm TGR block
Cc1oc(C(C)(C)C)cc1C(=O)Nc1cccc(/C=C/C(=O)O)c1	2%	54	3	-1%	3%	-14%
CC(/C=C/C=C(\C)C(=O)O[C@@H]1O[C@H](CO[C@@H]2O[C@H](CO)[C@@H](O)[C@H](O)[C@H]2O)[C@@H](O)[C@H](O)[C@H]1O)=C\C=C\C=C(C)\C=C\C=C(/C)C(=O)O[C@@H]1O[C@H](CO[C@@H]2O[C@H](CO)[C@@H](O)[C@H](O)[C@H]2O)[C@@H](O)[C@H](O)[C@H]1O	-1%	·	·	·	11%	·
CC(C)(C)N1CSC(=S)N(Cc2ccccc2)C1	-20%	16	13	·	?	?
Cc1ccc(-c2nn(-c3ccccc3)cc2NC(=O)c2ccccc2)cc1	-2%	44*	19*	-2%	-14%	-6%
CC(C)(NC(=O)c1ccccc1)c1nc2ccccc2s1	-19%	·	·	·	0%	-6%
CCN1CCN(S(=O)(=O)c2cc3c(cc2Cl)NC(=O)CO3)CC1	13%	-10	-2	-7%	-22%	22%
Nc1c(C(=O)Nc2ccccc2)sc2nc3c(c(-c4ccco4)c12)CCCC3	?	14	3	13%	?	-29%
CC[C@]1(OC(=O)CN)C(=O)OCc2c1cc1n(c2=O)Cc2cc3ccccc3nc2-1	·	·	·	-11%	·	·
O=C(Cn1ncc(Cl)c(Cl)c1=O)NCC1CCCCC1	-18%	-8	30*	19%	-3%	35µM*
NC(=O)C1(N2CCCCC2)CCN(CC(=O)Nc2cc(Cl)ccc2Cl)CC1	12µM*	2	-4	-5%	18%	-3%
CCOC(=O)c1c(C)oc2ccc(OC(=O)c3cccs3)cc12	21%	-8	-4	-15%	5%	1%
Fc1cccc(Cn2ccc(-c3ccc4c(c3)OCO4)n2)c1	62%	99*	57*	-12%	63%	1%
COc1ccc(C2CC(c3ccccc3)Oc3cc(C)c(Cl)c(C)c32)cc1 (configuration not stated)	·	-6	1	·	·	·
COc1cc(NC(=S)N2CCCCC2C)cc(OC)c1OC (configuration not stated)	32%	32	1	14%	2%	·
COc1ccc(NCc2nnc(SCC(=O)Nc3ccc(OC)cc3)n2C)cc1	-11%	11	10	5%	2%	15%
Cc1ccc(-n2c(=O)c3c(cnn3C)n(Cc3ccc(Cl)cc3)c2=O)cc1	·	·	·	·	·	5%
COc1ccc(C2CC(c3ccccc3)=NN2C(=O)COC(=O)c2nc3nc(C)cc(C)n3n2)cc1 (configuration not stated)	?	43	9	22%	?	4%
c1ccc(CSc2nnc(SCc3ccccn3)s2)nc1	11%	59*	30*	-65%	23%	4%
CC(C)(/C=N/O)N(O)C=C1C=CC(=O)C=C1	-1%	-6	1	0%	0%	8%
Cc1cccc(N(CC(=O)NCCSCc2ccccc2)S(=O)(=O)c2ccccc2)c1C	·	·	·	·	·	3%
Brc1ccccc1-c1nnc(SCc2nc3ccccc3s2)o1	250%	101*	53*	-3%	278%	-8%
Nc1ccccc1C(=O)N/N=C1/C2CN3CCN(C2)CC1(Cc1ccccc1)C3	20%	29	-6	·	-4%	4%

High-throughput results (PubChem)
